Source: PubChem BioAssay AID449762 (Southern Research Specialized Biocontainment Screening …, 2010)
In all, about 330,000 compounds went through this assay and about 1,900 (0.58%) were called active. Not shown: some 4% with an inconclusive outcome. No stated cut-off is given here; in the data, inconclusive means inhibition above about 70% without an active follow-up result; inactive means below that. A selection follows. Results with a measured potency or affinity are listed apart.

Assay: M. tuberculosis growth inhibition, HTS (AID 449762);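 further: bacterial growth assessed after seven days of incubation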
Settings: M. tuberculosis H37Rv growth inhibition, 7H9 media; at 25 µM; stronger effect = higher value

| Compound | inhibition |
| --- | --- |
| Cn1c(CCNC(=O)c2cccs2)nnc1SCC(=O)Nc1nc(-c2ccccc2)cs1 | -0.83% (inactive) |
| Cc1cc(C)n2nc(C(=O)OCC(=O)Nc3ccc(C)c(F)c3)nc2n1 | -2.78% (inactive) |
| Cc1ccc(N/C=C/C(=O)c2sc(-c3ccccc3)nc2C)cc1 | 11.4% (inactive) |
| COc1ccc(/C=C/C(=O)c2sc(-c3ccccc3)nc2C)cc1 | -17.3% (inactive) |
| COc1ccc(NC(=O)c2sc(-c3ccccc3)nc2C)c(OC)c1 | 3.27% (inactive) |
| Cc1nc(-c2ccccc2)sc1C(=O)/C=C/c1ccc(Cl)cc1 | 36.1% (inactive) |
| Cc1ccc(S(=O)(=O)CCC(=O)NCc2ccco2)cc1 | -10.5% (inactive) |
| O=C(Nc1ccc(N2CCOCC2)c(Cl)c1)c1ccc(-n2cnnc2)cc1Cl | 2.83% (inactive) |
| COc1ccc(-n2c(CNCCc3ccc(C)cc3)nc3ccccc3c2=O)cc1 | 14.6% (inactive) |
| COc1ccc(CN2CCN(c3ccc(F)cc3)CC2)c(OC)c1OC | 0.31% (inactive) |
| COc1ccc(CN2CCN(S(=O)(=O)c3ccc(F)cc3)CC2)c(OC)c1OC | 9.52% (inactive) |
| Cc1ccc(S(=O)(=O)N2CCOCC2)cc1NC(=O)C(c1ccc(Cl)cc1)C(C)C (stereo not given) | -2.19% (inactive) |
| CCOC(=O)[C@H]1[C@H]2COc3ccc(OC)cc3[C@@H]2N2C(=O)c3ccccc3NC(=O)[C@@]12C | 3.81% (inactive) |
| CC(NC(=O)c1cc(COc2ccc3ncccc3c2)on1)c1ccc(F)cc1 (stereo not given) | 6.82% (inactive) |
| Cc1cc(C)n(CCNC(=O)c2cc(COc3ccc4ncccc4c3)on2)n1 | 4.76% (inactive) |
| Cc1ccc(/C=N/NC(=O)Cc2ccc(Cl)cc2)c(O)c1 | -1.94% (inactive) |
| O=C(COc1ccccc1F)Nc1ccc(S(=O)(=O)Nc2nccs2)cc1 | 3.76% (inactive) |
| O=C(C1=C[C@@H](c2ccc(C(F)(F)F)cc2)C[C@@H](OCc2ccc(CO)cc2)O1)N1CCN(Cc2ccccc2)CC1 | 5.34% (inactive) |
| O=C(Nc1cc(C(F)(F)F)ccc1-n1cncn1)c1ccc(Br)cc1 | -2.45% (inactive) |
| Cc1ccc(C(=O)Nc2cc(C(F)(F)F)ccc2-n2cncn2)o1 | -8.09% (inactive) |
| Cc1c(C(=O)O)oc2ccc(S(=O)(=O)NCCC3=CCCCC3)cc12 | -7.6% (inactive) |
| CC(=O)N1CCCc2cc(S(=O)(=O)NC(C(=O)NCc3ccc(C)cc3)C(C)C)ccc21 (stereo not given) | 9.01% (inactive) |
| Cc1ccc(C(=O)Cn2cncn2)cc1 | 9.3% (inactive) |
| CCCCn1c(O)c(/C=C2\C=Nc3ccccc32)c(=O)[nH]c1=O | 12.7% (inactive) |
| Cn1c(O)c(/C=C2/C=CC=N2)c(=O)[nH]c1=O | 17.3% (inactive) |
